The record followed here is PubChem BioAssay (EPA / NIEHS).

The target in assay [1] is Bile acid receptor (Homo sapiens) (UniProt Q96RI1). Description: OT_FXR_FXRSRC1_1440: Odyssey Thera (OT) 24-hour HEK293T Protein-Complementation Assay for Farnesoid X receptor/SRC-1 Co-activator (AID 2283384; active = hit-call score of the fitted dose curve at least 0.9, where 1 is the maximum). The essentials:
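Cell-based binding reporter: interaction of FXR with SRC-1 brings reporter fragments together, giving a fluorescence signal read 24 h after dosing of HEK293T cells.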

Assay [2] deals with Retinoic acid receptor RXR-alpha (Homo sapiens) (UniProt P19793). Description: OT_NURR1_NURR1RXRa_0480: Odyssey Thera (OT) 8-hour HEK293T Protein Complementation Assay for Nurr1/retinoid X receptor (RXR) (AID 2283385; active = hit-call score of the fitted dose curve at least 0.9, where 1 is the maximum). The essentials: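 Compounds are applied to HEK293T cells carrying Nurr1 and RXRα linked to reporter fragments. After 8 h, fluorescence intensity reports heterodimer formation, with DMSO as baseline.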

Assay [3] has the same target. Description: OT_NURR1_NURR1RXRa_1440: Odyssey Thera (OT) 24-hour HEK293T Protein Complementation Assay for Nurr1/retinoid X receptor (RXR) (AID 2283386; active = hit-call score of the fitted dose curve at least 0.9, where 1 is the maximum). The essentials: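 Measured as fluorescence from a reconstituted split reporter, this 24 h HEK293T complementation assay scores compound-induced gain of Nurr1/RXRα association relative to DMSO.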
In assay [4] the target is Peroxisome proliferator-activated receptor gamma (Homo sapiens) (UniProt P37231). In words: OT_PPARg_PPARgSRC1_0480: Odyssey Thera (OT) 8-hour Protein-Complementation Assay for Peroxisome Proliferator-activated Receptor Gamma / SRC-1 Co-activator (AID 2283387; active = hit-call score of the fitted dose curve at least 0.9, where 1 is the maximum;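 note: nuclear to cytoplasmic split Venus YFP fluorescence ratio reporting PPARg SRC-1 interaction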). The essentials:
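Read-out: 488 nm N/C fluorescence ratio from complemented Venus YFP fragments, ≥350 cells per image, gain-of-signal fitted against DMSO baseline. Fusions of PPARg/SRC-1 with IFP1/IFP2 expressed transiently in HEK293T; compounds applied 8 h.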

Assay [5] has the same target. Description: OT_PPARg_PPARgSRC1_1440: Odyssey Thera (OT) 24-hour Protein-Complementation Assay for Peroxisome Proliferator-activated Receptor Gamma/ SRC-1 Co-activator (AID 2283388; active = hit-call score of the fitted dose curve at least 0.9, where 1 is the maximum;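 note: nuclear to cytoplasmic ratio of reconstituted Venus YFP fluorescence in fixed imaged cells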). The essentials:
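Readout: nuclear-to-cytoplasmic 488 nm fluorescence ratio, ≥350 cells per image, 8 images per well, after 24 h compound exposure of HEK293T expressing PPARg/SRC-1 split-YFP fusions. Activity fitted in positive direction against DMSO.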

Read-out in assay [6]: Tumor necrosis factor receptor superfamily member 6 (Homo sapiens) (UniProt P25445)
In words: LTEA_HepaRG_FAS: Life Technologies and Expression Analysis (LTEA) Assay for Fas cell surface death receptor (FAS) using HepaRG (AID 2283447). The note with it: mRNA level, 48 h; actives raise or lower the signal. The method, boiled down: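 Differentiated human HepaRG cells, pre-cultured 48 h, were exposed in duplicate for 48 h to 8-point half-log concentrations (top 100 uM, 0.5% DMSO) in serum-free induction medium; FAS mRNA measured by qRT-PCR, normalized to ACTB/GAPDH/POLR2A, bidirectional fit versus DMSO.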

Read-out in assay [7]: Fatty acid synthase (Homo sapiens) (UniProt P49327)
Description: LTEA_HepaRG_FASN: Life Technologies and Expression Analysis (LTEA) Assay for Fatty Acid Synthase (FASN) using HepaRG (AID 2283448). The note with it: mRNA level, 48 h; actives raise or lower the signal. The essentials: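 Transcript-level assay: HepaRG liver cells are treated for 48 h across an eight-point range topping at 100 uM, and FASN mRNA, normalized to three housekeeping genes, is compared with DMSO controls in both directions.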

Read-out in assay [8]: Cyclin D1 (CCND1), CCND1 (gene 595)
Description: LTEA_HepaRG_CCND1: Life Technologies and Expression Analysis (LTEA) Assay for Cyclin D1 (CCND1) using HepaRG (AID 2283451). Particulars: mRNA level, 48 h; actives raise or lower the signal. The essentials:
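qRT-PCR (Fluidigm 96.96 array) read-out of transcript level, housekeeping-normalized (ACTB/GAPDH/POLR2A). HepaRG cells, 48 h chemical exposure, 8-point half-log series from 100 uM, 0.5% DMSO vehicle; gain or loss relative to DMSO baseline.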

Read-out in assay [9]: catalase (CAT), CAT (gene 847)
Description: LTEA_HepaRG_CAT: Life Technologies and Expression Analysis (LTEA) Assay for catalase (CAT) using HepaRG (AID 2283452). Particulars: mRNA level, 48 h; actives raise or lower the signal. The essentials:
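Differentiated HepaRG cells in serum-free induction medium were dosed 48 h in duplicate, eight half-log concentrations from 100 uM in 0.5% DMSO. Transcript measured by TaqMan qRT-PCR, normalised to ACTB/GAPDH/POLR2A, fitted bidirectionally against DMSO.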

Read-out in assay [10]: flavin-containing dimethylaniline monooxygenases 3 (FMO3), FMO3 (gene 2328)
In words: LTEA_HepaRG_FMO3: Life Technologies and Expression Analysis (LTEA) Assay for flavin-containing dimethylaniline monooxygenases 3 (FMO3) using HepaRG (AID 2283453).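 For AC50: FMO3 transcript by TaqMan qRT-PCR normalized to ACTB GAPDH and POLR2A.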 The note with it: mRNA level, 48 h; actives raise or lower the signal. The essentials: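 HepaRG, 48 h exposure, 8-pt half-log series from 100 uM, 0.5% DMSO vehicle, duplicates; FMO3 transcript by Fluidigm TaqMan qRT-PCR, housekeeping-normalized; gain/loss fit vs DMSO.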

Read-out in assay [11]: Cytochrome P450 (CYP1A1), CYP1A1 (gene 1543)
In words: LTEA_HepaRG_CYP1A1: Life Technologies and Expression Analysis (LTEA) Assay for Cytochrome P450 (CYP1A1) using HepaRG (AID 2283454). Particulars: mRNA level, 48 h; actives raise or lower the signal. The essentials: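 qRT-PCR read-out: CYP1A1 transcript normalized to three housekeeping genes, fitted bidirectionally against 0.5% DMSO vehicle baseline. Human HepaRG cells, 48 h chemical exposure, 8-point half-log series topping at 100 uM.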

Read-out in assay [12]: CFLAR gene, CFLAR (gene 8837)
In words: LTEA_HepaRG_CFLAR: Life Technologies and Expression Analysis (LTEA) Assay for CFLAR gene using HepaRG (AID 2283455). Particulars: mRNA level, 48 h; actives raise or lower the signal. The essentials: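 HepaRG cells were plated for 48 h, switched to serum-free induction medium, then exposed in duplicate for 48 h to 8 concentrations (top 100 uM, half-log steps, 0.5% DMSO). CFLAR mRNA was measured by qRT-PCR, normalized to ACTB, GAPDH and POLR2A.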

Read-out in assay [13]: Cyclin D2 (CCND2), CCND2 (gene 894)
Description: LTEA_HepaRG_CCND2: Life Technologies and Expression Analysis (LTEA) Assay for Cyclin D2 (CCND2) using HepaRG (AID 2283449).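 Note: CCND2 transcript measured by TaqMan qRT-PCR and normalised to three housekeeping genes.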 The note with it: mRNA level, 48 h; actives raise or lower the signal. The essentials: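 Differentiated human HepaRG cells were exposed for 48 h in serum-free induction medium to eight half-log concentrations topping at 100 uM (0.5% DMSO vehicle). CCND2 mRNA was quantified by TaqMan qRT-PCR, normalised to ACTB, GAPDH and POLR2A, and fitted bidirectionally against DMSO.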

Assay [14] is described as follows: CEETOX_H295R_11DCORT: CeeTox H295R High-throughput Steroidogenesis Assay for 11-Deoxycortisol (11DCORT) (AID 2283432).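 Note: human adrenal H295R cells prestimulated with 10 µM forskolin for 48 h; 11-deoxycortisol secreted into the medium measured by LC-MS/MS.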 The note with it: actives raise or lower the signal. The method, boiled down:
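H295R cells; 10 uM forskolin prestim 48 h; compound in 0.1% DMSO 48 h; media extracted with MTBE; 11-deoxycortisol by LC-MS/MS, 7-point standard curve; gain/loss vs DMSO baseline; viability by MTT in same wells.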

Assay [15] can be described thus: CEETOX_H295R_CORTIC: CeeTox H295R High-throughput Steroidogenesis Assay for Corticosterone (CORTIC) (AID 2283437).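 Note: corticosterone secreted into medium quantified by mass spectrometry.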 The note with it: actives raise or lower the signal. The method, boiled down: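 H295R cells were prestimulated 48 h with 10 uM forskolin, then exposed 48 h to test chemical in 0.1% DMSO. Medium corticosterone was MTBE-extracted and quantified by HPLC-MS/MS; bidirectional fit versus DMSO baseline.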

A short description of assay [16]: CEETOX_H295R_CORTISOL: CeeTox H295R High-throughput Steroidogenesis Assay for Cortisol (AID 2283438).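 Note: cortisol secreted into medium quantified by LC-MS/MS.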 Particulars: actives raise or lower the signal. The method, boiled down: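 Human adrenocortical H295R cells (passage ≤10) received test chemicals for 48 h after forskolin priming. Secreted cortisol was measured by LC-MS/MS.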
Assay [17] in a line: CEETOX_H295R_DOC: CeeTox H295R High-throughput Steroidogenesis Assay for DOC (AID 2283439). The note with it: actives raise or lower the signal. The method, boiled down: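 Secreted DOC was quantified from H295R media by HPLC-MS/MS after 48 h chemical exposure following 48 h forskolin (10 uM) prestimulation. Values were fitted in both directions relative to DMSO, the negative control and baseline.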

Assay [18] is described as follows: CEETOX_H295R_PROG: CeeTox H295R High-throughput Steroidogenesis Assay for Progesterone (PROG) (AID 2283442).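 Note: human H295R adrenal cells primed with 10 µM forskolin before dosing.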 Particulars: actives raise or lower the signal. The essentials: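 Progesterone read-out: HPLC-MS/MS on MTBE extracts of conditioned medium after 48 h chemical exposure of forskolin-primed (10 uM, 48 h) H295R cells. Gain or loss of signal was fitted relative to DMSO baseline.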

Results filed as inconclusive are left out. Calls of active or inactive are those of the source. Rule for the calls, unless noted: active = hit-call score of the fitted dose curve at least 0.9, where 1 is the maximum; inactive = score below 0.9.

Chain of Peroxisome proliferator-activated receptor gamma (Homo sapiens) (P37231 whole entry, looked up, the tested form may be a part): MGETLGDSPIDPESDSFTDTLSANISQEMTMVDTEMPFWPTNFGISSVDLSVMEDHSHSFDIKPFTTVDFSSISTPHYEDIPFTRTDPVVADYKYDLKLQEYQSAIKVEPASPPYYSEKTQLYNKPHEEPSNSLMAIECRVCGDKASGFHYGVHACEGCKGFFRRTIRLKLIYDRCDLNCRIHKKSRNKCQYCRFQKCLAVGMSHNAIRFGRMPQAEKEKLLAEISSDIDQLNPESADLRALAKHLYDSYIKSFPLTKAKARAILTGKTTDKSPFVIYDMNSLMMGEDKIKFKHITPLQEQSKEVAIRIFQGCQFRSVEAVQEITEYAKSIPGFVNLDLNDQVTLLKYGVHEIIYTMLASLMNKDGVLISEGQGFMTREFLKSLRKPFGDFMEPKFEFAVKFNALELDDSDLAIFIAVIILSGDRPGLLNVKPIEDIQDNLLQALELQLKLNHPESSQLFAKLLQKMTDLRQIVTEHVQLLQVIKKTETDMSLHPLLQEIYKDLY
Chain of Fatty acid synthase (Homo sapiens) (P49327 whole entry, looked up): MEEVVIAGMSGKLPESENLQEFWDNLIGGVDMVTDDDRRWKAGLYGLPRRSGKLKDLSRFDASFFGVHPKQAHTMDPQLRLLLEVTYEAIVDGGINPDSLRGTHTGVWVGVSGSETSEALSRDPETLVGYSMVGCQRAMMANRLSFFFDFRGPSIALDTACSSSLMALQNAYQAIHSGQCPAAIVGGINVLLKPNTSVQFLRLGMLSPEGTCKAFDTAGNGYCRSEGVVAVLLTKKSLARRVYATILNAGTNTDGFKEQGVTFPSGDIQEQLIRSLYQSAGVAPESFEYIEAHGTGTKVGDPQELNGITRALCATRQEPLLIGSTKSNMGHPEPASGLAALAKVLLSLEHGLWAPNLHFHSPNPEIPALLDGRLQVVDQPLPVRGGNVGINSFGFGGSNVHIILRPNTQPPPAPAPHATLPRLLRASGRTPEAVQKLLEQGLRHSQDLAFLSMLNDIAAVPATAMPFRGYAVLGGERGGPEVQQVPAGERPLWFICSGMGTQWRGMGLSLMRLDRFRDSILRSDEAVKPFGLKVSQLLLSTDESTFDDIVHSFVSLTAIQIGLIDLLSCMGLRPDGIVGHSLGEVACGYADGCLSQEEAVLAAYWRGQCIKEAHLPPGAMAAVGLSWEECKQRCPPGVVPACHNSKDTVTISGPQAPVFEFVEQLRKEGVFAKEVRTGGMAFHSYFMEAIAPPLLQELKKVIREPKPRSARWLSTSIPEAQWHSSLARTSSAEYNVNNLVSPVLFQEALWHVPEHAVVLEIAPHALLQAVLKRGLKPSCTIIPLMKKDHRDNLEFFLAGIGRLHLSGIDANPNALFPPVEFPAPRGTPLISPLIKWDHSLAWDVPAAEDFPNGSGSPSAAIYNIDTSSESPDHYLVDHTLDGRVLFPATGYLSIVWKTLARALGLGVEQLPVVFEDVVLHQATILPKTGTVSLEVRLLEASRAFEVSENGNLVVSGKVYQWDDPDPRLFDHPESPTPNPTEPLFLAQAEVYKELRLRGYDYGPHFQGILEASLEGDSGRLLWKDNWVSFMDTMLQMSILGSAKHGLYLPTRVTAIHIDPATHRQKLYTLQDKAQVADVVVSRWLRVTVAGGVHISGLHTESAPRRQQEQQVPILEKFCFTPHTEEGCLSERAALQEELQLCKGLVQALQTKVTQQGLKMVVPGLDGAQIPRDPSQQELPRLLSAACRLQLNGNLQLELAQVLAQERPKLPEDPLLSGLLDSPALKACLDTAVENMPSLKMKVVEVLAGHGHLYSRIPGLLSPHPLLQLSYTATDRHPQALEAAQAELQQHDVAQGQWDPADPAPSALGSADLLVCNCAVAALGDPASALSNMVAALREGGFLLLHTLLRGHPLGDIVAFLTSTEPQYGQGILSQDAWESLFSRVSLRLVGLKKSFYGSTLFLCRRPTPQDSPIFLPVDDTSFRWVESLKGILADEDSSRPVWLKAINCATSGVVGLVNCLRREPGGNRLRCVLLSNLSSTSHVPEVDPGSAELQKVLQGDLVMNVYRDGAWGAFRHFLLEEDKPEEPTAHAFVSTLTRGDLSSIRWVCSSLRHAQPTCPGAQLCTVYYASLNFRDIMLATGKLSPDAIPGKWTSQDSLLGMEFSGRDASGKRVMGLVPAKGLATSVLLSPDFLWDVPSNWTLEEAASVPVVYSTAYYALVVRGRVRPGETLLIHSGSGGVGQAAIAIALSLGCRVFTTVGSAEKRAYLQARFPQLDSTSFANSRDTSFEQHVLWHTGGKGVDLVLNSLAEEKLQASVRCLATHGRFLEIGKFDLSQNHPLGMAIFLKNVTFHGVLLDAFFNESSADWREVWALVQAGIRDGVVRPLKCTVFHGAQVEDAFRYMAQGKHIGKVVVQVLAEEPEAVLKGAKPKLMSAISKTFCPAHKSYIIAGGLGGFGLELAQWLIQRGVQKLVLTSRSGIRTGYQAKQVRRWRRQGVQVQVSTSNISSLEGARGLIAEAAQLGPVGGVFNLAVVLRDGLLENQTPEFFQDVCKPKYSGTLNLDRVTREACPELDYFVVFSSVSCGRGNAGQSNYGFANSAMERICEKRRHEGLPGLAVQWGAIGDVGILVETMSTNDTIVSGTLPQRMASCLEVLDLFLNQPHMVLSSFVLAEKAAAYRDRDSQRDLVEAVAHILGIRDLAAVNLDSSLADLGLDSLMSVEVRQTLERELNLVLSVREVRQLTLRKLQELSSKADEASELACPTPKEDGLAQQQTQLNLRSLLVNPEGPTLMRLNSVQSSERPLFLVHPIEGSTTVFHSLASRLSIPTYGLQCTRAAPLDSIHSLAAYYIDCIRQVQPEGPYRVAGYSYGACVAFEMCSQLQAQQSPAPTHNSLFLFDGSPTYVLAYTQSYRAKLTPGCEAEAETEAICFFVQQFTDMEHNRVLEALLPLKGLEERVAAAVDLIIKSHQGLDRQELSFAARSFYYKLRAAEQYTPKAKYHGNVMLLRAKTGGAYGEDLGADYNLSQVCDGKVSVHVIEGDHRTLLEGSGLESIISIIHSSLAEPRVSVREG
Chain of Bile acid receptor (Homo sapiens) (Q96RI1 whole entry, looked up, the tested form may be a part): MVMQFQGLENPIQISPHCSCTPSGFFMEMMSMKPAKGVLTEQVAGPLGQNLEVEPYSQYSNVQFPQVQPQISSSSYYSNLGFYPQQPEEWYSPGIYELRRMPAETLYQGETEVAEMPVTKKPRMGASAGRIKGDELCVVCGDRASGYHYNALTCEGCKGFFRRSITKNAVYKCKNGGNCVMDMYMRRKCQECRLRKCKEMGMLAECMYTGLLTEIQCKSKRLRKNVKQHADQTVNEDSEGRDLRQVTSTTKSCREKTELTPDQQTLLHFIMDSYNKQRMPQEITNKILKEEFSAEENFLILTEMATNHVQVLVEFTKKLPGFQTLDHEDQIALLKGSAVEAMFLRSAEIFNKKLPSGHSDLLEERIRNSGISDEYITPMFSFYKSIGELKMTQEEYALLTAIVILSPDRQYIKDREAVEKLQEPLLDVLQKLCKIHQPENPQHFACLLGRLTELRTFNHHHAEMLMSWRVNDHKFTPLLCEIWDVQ
Chain of Retinoic acid receptor RXR-alpha (Homo sapiens) (P19793 whole entry, looked up, the tested form may be a part): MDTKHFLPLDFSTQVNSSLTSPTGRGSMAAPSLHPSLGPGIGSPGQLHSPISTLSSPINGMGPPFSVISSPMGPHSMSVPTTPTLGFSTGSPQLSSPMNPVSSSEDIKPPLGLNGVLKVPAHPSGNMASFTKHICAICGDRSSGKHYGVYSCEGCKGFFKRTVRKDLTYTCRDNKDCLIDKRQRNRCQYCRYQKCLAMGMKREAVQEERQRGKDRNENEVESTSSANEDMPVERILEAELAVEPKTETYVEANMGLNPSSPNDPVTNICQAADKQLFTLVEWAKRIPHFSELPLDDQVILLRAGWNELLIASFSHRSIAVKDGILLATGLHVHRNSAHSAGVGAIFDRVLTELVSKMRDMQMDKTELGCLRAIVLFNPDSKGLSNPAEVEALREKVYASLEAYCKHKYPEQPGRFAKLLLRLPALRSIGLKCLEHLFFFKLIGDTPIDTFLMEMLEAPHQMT

In general, AC50 refers to the concentration giving half of the maximal activity seen. For the molecule `CCN(Cc1cccnc1)C(=O)c1cccc(Cl)c1[C@]1(C)C(=O)N(Cc2ccc(OC)cc2OC)c2ccc(Cl)cc21`, the AC50 in [1] is 0.59 µM (active); in [6], 21.3 µM (active); in [7], 5.5 µM (active); in [9] it was 18.4 µM (active); in [10], 16.6 µM (active). For the same molecule, the call in assay [2], in [3], in assay [4], in [5], in assay [8] and in assay [11] was inactive. Besides, the result in [12] was inactive.
For the molecule `O=CCCCC=O`, the outcome in [1], in [3], in assay [4], in assay [5], in assay [6] and in assay [7] was inactive. The call in assay [13], in assay [8], in assay [9], in assay [10], in assay [11] and in assay [12] was inactive. Further, the AC50 in assay [2] is 50 µM (active).
For the molecule `CN1C(=O)N(c2ccccc2Br)Cc2cnc(Nc3ccc4c(c3)OCC(CO)O4)nc21` (stereo unspecified), the half-maximal activity concentration (AC50) was 0.54 µM (active) in assay [1]; 0.714 µM (active) in assay [2]; 0.723 µM (active) in assay [14]; 0.679 µM (active) in assay [17]; 0.661 µM (active) in assay [18]; 90.4 µM (active) in assay [6]. Also, the AC50 is 78.3 µM (active) in [7], 67.2 µM (active) in [9], 44.8 µM (active) in [10] and 12.1 µM (active) in assay [11]. Further, the outcome in assay [3], in assay [5], in assay [15], in assay [16], in assay [13] and in [12] was inactive.
